Assay outcomes (PubChem)
ALDH1A1 block: ALDH1A1 (human) enzyme inhibition. Potency, µM (titrated, usually from 75.3 µM), for inactives: at the highest dose activity, negative = inhibition, hits mostly inhibitors. 220,000 compounds, 7.3% hits. P00352. Purified ALDH1A1, NADH fluorescence, propionaldehyde substrate; active means well fitted inhibition curve with a large enough effect, not every such curve was filed as active; inconclusive means small, poorly fitted or top-dose-only effect, or another doubt; inactive means no such curve, though single readings can be large or run the other way;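 further: potency means the concentration at half of the fitted maximal effect; plate controls were no enzyme wells and a reference inhibitor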
Target sequence (P00352 whole entry, looked up): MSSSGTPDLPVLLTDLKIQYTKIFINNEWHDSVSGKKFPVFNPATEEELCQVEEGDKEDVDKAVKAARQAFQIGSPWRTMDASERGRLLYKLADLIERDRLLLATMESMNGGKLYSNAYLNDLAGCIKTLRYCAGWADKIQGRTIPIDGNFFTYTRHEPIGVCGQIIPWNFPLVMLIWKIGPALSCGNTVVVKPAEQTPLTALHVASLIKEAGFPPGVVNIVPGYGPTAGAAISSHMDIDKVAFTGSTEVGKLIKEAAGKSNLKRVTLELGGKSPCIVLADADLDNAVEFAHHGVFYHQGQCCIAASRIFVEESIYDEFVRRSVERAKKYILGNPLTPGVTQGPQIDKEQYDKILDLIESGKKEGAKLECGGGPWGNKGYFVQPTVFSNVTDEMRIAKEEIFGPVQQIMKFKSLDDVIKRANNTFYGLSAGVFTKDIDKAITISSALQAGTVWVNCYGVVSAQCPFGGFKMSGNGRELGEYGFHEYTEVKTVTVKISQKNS
HTT ATP protect: Huntington cell model cytoprotection by ATP luminescence; PC12 HTT-Q103 induced, cytoprotection, ATP luminescence, 40 h; 230,000 compounds, 0.14% hits; Potency, µM (highest dose often 56.4 µM), inactives show cytoprotection (ATP increase), hits mostly activators; further: potency means the concentration at half of the fitted maximal effect; % of control where 0% means no effect; nearly all actives have a fitted effect of over 45% in size
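Rat PC12, Q103 Htt exon1-GFP fusion, ecdysone promoter; tebufenozide inducer 100 nM final; compound titration; qHTS, 1500 cells/well; ATPlite luminescent read.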
JMJD2E inh: JMJD2E (human) inhibition; B2RXH2; JMJD2E catalytic domain, FDH-coupled NADH fluorescence (FDH is formaldehyde dehydrogenase); Potency, µM (titrated, usually from 57.1 µM), for the others: top-dose activity change, negative = inhibition, actives largely listed as inhibitors; 230,000 compounds, 1.6% hits; active means well fitted inhibition curve with a large enough effect, not every such curve was filed as active; inconclusive means small, poorly fitted or top-dose-only effect, or another doubt; inactive means no such curve, though single readings can be large or run the other way;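 further: potency means the concentration at half of the fitted maximal effect; 0% = wells with enzyme and -100% = buffer wells without enzyme; nearly all actives have a fitted effect of over 50% in size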
CBFb RUNX1 block: blocks binding between human CBF-beta and RUNX1. AlphaScreen CBFb-His/RUNX1-biotin binding, biochemical. Potency, µM (doses to about 59.8 µM), for the others: at the highest dose activity, negative = inhibition, actives largely listed as inhibitors. Q01196+Q13951. AID 1477. 230,000 tested, under 10 active; further: % of control where 0% means no effect
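Interaction loss through any mechanism counts as activity. Pre-formed complex of His-CBF-beta and biotin-RUNX1 (30 nM apiece) is incubated with compound 15 min, then with 50 ng nickel and 50 ng streptavidin beads for 90 min before AlphaScreen detection.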
HPGD block: inhibitors of human 15-hydroxyprostaglandin dehydrogenase (HPGD) | Potency, µM, without a hit: top-dose activity change, negative = inhibition, usual class: inhibitors | P15428 | purified HPGD, NADH fluorescence kinetic, PGE2 substrate | 150,000 compounds, 4.3% hits | AID 894; active means well fitted inhibition curve with a large enough effect, not every such curve was filed as active; inconclusive means small, poorly fitted or top-dose-only effect, or another doubt; inactive means no such curve, though single readings can be large or run the other way; further: potency means the concentration at half of the fitted maximal effect; on the % scale 0 is the no-effect control and ±100 the full control effect
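20 nM HPGD preincubated 15 min at room temperature with compound in 50 mM Tris-HCl pH 8, 0.01% Tween 20. Started with 1 mM NAD+ and 30 uM prostaglandin E2; NADH fluorescence (360/450 nm) read 5 times over 30-s intervals, last minus first.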
HttQ103 aggreg: inhibitors of mutant huntingtin aggregate formation in PC12 cells; PC12 HttQ103-GFP aggregates, Acumen cytometry, 40 h; Potency, µM (top dose mostly 46.1 µM), for inactives: top-dose activity change, negative = inhibition, hits mostly inhibitors; 220,000 compounds, 1.1% hits; further: potency means the concentration at half of the fitted maximal effect; on the % scale 0 is the no-effect control and ±100 the full control effect; nearly all actives have a fitted effect of over 60% in size
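Compounds (qHTS titration) were added to PC12 cells expressing an ecdysone-driven HTT exon 1 Q103–GFP fusion after induction with 100 nM tebufenozide. Aggregate formation was measured as GFP objects in cell lysates.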
Starred values were filed as active, the others as inactive; ? = inconclusive; nt = not tested or not shown; ! = not active in a repeat; [ ] = remark or other dose. Compounds with a hit are over-represented: about 9.8% of the library has one in this group of screens. Unless noted, the call rests on the fitted dose curve; in most records, active means well fitted curve in the direction sought with a large enough effect; inconclusive means small, poorly fitted or top-dose-only effect, or another doubt; inactive means no such curve, though single readings can be large; an effect the other way counts as inactive or inconclusive.

SMILES	ALDH1A1 block	HTT ATP protect	JMJD2E inh	CBFb RUNX1 block	HPGD block	HttQ103 aggreg
O=C(CCNS(=O)(=O)c1cccc2nsnc12)NC1CCCc2ccccc21 (configuration not stated)	?	-3%	-1%	-4%	-7%	0%
COCOc1c2c(c(OCOC)c3c(OCOC)cccc13)/C(=N/N[S+](=O)([O-])c1ccc(C)cc1)C1=C2CCCC1	-10%	13%	-16%	28%	-24%	nt
O=C(CSc1nnc2ccccn12)Nc1ccc(S(=O)(=O)N2CCOCC2)cc1	25µM*	-31%	-2%	5%	nt	5%
COc1ccc(S(=O)(=O)NCCOc2ccccc2)cc1-n1cnnn1	8.9µM*	-32%[10 µM]	-1%	3%	nt	-13%[9.22 µM]
S=c1[nH]nc(CSCc2ccccc2Cl)n1C1CCCCC1	?	nt	-4%	-15%	nt	-19%
N/C(=N/OC(=O)c1ccc(Cl)cc1)c1ncc([N+](=O)[O-])s1	nt	8%[10 µM]	-3%	2%	nt	-10%[9.22 µM]
CCN(CC)c1ccc(/C=C2/SC(=O)N(C(C)C)C2=O)o1	2.5µM*	nt	-15%	2%	-20%	?
O=C(N/N=C/c1c(Cl)cccc1Cl)c1n[nH]c2c1CCCC2	-3%	-24%[10 µM]	3%	-14%	4µM*	13%
CCCCCSc1nnc(-c2ccccc2N)c(=O)[nH]1	-2%	nt	-8%	-13%	0%	2%
Cc1oc(=O)c(NC(=O)c2ccc(Cl)cc2)cc1C(=O)c1ccccc1	3.5µM*	?	?	-1%	32µM*	?
CC(Oc1ccc2c(-c3ccccc3)cc(=O)oc2c1)C(=O)O (configuration not stated)	28µM*	12%[10 µM]	-24%	-5%	?	-2%
Cn1c(=O)c([N+](=O)[O-])c(NCc2ccccc2)c2ccccc21	16µM*	-7%[10 µM]	6%	4%	6.3µM*	16%
O=c1c(Cc2ccccc2)c(O)ccn1Cc1ccco1	1%	-14%	0%	0%	nt	8%
CC(/C=N/NC(=O)CN1CCN(Cc2ccc(Cl)cc2)CC1)=C\c1ccco1	-9%	23%[10 µM]	-9%	1%	-1%	14%
CCOc1ccccc1CNC(=O)C1CCN(C(=O)c2sccc2-n2cccc2)CC1	0.63µM*	-41%	2%	6%	-12%	?
COc1ccc(-c2n[nH]c(=S)n2/N=C/C=C/c2ccccc2OC)cc1	1%	-31%[10 µM]	3%	?	1.3µM*	22%
Cc1onc(-c2ccccc2Cl)c1C(=O)OCc1cnc(Cl)s1	8%	nt	-6%	15%	nt	7%
O=C(c1ccc(Cl)cc1)c1cnc(-c2ccccc2)s1	20%	-16%	9%	2%	-5%	9%
Cc1nn(C)c(Cl)c1C(=O)NC(C(=O)O)c1ccccc1 (configuration not stated)	?	10%	7%	7%	nt	8%
Oc1ccc(-c2cnns2)c(O)c1	25µM*	nt	-6%	0%	2µM*	?
Cn1c(=O)[nH]c(=O)c2c1nc(N1CCCC1)n2CCCSc1nc2ccccc2o1	-3%	-8%	0%	3%	28µM*	-5%
Cc1c(C(=O)NCc2ccc3c(c2)OCO3)sc2nc(-c3ccc(F)cc3)cn12	6%	11%	2%	6%	-17%	0.89µM*
O=C(CCN1C(=O)c2ccccc2C1=O)N1CCCCCC1	20µM*	-7%	0%	7%	16µM*	-23%
CC1(C)Cc2ccccc2-c2nnc(-c3ccccc3)n21	-1%	13%	-3%	-3%	-2%	-15%
COc1ccc(NC(=O)CSc2nc3c(c(=O)n2-c2ccccc2OC)SCC3)cc1	11µM*	17%[10 µM]	-1%	3%	-5%	-8%
N#CC1=C(N)SC(N)=C(C#N)C1c1ccnc2ccccc12	?	-12%[0.074 µM]	?	-3%	16µM*	5%
O=C1c2cc([N+](=O)[O-])ccc2-c2ccc3c4ccc5c6c(ccc(c7ccc1c2c73)c64)C(=O)c1cc([N+](=O)[O-])ccc1-5	-8%[13.5 µM]	-49%[10 µM]	nt	nt	-15%	nt
